Assay outcomes: PubChem, National Center for Advancing Translational Sciences (NCATS)
In the library only some 6% were active in any assay of this set; here they are far more common.
Tau fluor cs: Counterscreen qHTS for Inhibitors of Tau Fibril Formation, Fluorescence Polarization | AID 1463, 2008 | 0.93% of 280,000 active | Potency, µM (top dose mostly 57.7 µM) | tau K18 P301L Alexa594 fluorescence, heparin fibrillization; further: nearly all actives have a fitted effect of over 55% in size
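Human tau K18 P301L (15 uM unlabeled, 0.24 uM Alexa 594-labeled) in 100 mM sodium acetate pH 7 with 20 uM heparin, 6 hr at 37 C. ThT 30 uM added, 1 hr ambient; Alexa 594 FP and total fluorescence read at 555/632 nm.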
Tau FP inhib: qHTS for Inhibitors of Tau Fibril Formation, Fluorescence Polarization; Microtubule-associated protein tau (Homo sapiens), P10636; 0.39% of 280,000 active; K18 P301L tau heparin fibrillization, Alexa594 FP, 6 h; AID 1468, 2008; Potency, µM (top dose mostly 57.7 µM), actives largely listed as inhibitors; further: nearly all actives have a fitted effect of over 55% in size
Target sequence (P10636 561-689 P618L limits assumed): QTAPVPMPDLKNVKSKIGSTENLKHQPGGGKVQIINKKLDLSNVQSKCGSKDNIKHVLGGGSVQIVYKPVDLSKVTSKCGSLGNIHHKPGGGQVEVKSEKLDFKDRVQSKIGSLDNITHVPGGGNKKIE
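Human tau K18 […] P301L fragment, 15 uM unlabeled plus 0.24 uM Alexa 594-labeled tau (final), with compound and 20 uM heparin in 100 mM sodium acetate pH 7; 6 hr at 37 C, then Alexa 594 FP read.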
Sfp PPTase inh: qHTS Assay for Inhibitors of Bacillus subtilis Sfp phosphopantetheinyl transferase (PPTase) | 3.5% of 310,000 active | Potency, µM, hits mostly inhibitors | 4'-phosphopantetheinyl transferase ffp (Bacillus subtilis), Q9F4F7 | Biochemical Sfp PPTase activity, qHTS;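 further: the enzyme is Sfp with the accession as filed and its product quenches rhodamine fluorescence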
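Step 1, compound plus 15 nM Sfp-PPTase, 15 min, room temperature. Step 2, add rhodamine-CoA (5 uM) and BHQ-2-YbbR (12.5 uM). Step 3, read 525/598 nm fluorescence at 0 and 30 min.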
PLK1 PBD block: qHTS for Inhibitors of PLK1-PDB (polo-like kinase 1 - polo-box domain): Primary Screen | Serine/threonine-protein kinase PLK1 (Homo sapiens), P53350 | Potency, µM, actives largely listed as inhibitors | Plk1 PBD binding of FITC phosphopeptide, fluorescence polarization | 2.8% of 360,000 active; further: series mostly up to about 57 µM; nearly all actives have a fitted effect of over 65% in size
Target sequence (P53350 whole entry, looked up, the tested form may be a part): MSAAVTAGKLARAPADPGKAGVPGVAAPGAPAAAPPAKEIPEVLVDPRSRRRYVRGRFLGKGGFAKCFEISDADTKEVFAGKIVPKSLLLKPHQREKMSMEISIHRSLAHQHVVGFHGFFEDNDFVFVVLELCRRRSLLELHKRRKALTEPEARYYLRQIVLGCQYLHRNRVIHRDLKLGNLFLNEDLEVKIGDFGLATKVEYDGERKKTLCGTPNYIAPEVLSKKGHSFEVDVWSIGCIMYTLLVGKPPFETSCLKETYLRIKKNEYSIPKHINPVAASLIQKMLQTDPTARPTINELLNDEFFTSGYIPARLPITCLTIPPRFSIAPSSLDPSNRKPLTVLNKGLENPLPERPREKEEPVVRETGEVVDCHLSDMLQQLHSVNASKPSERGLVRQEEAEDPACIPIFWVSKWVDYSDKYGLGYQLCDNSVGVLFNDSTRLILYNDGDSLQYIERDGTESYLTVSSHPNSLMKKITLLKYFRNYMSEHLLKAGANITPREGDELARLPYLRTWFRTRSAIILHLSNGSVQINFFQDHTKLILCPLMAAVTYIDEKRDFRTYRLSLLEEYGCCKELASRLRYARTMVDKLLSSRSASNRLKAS
VDR inh: Inhibitors of the vitamin D receptor (VDR): qHTS; VDR-SRC2-3 peptide fluorescence polarization, 2 h; Potency, µM, most hits filed as inhibitors; 0.93% of 400,000 active; Vitamin D3 receptor (Homo sapiens), P11473
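After 23 nl compound addition and a short centrifugation, plates sat for 2 hours at ambient temperature; polarization of fluorescence then indicated loss of VDR binding to peptide SRC2-3.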
Tau ThT inhib: qHTS for Inhibitors of Tau Fibril Formation, Thioflavin T Binding; recombinant tau K18 P301L (four-repeat tau fragment), heparin-induced fibrillization, ThT fluorescence; 2.1% of 270,000 active; Potency, µM (titrated, usually from 57.4 µM), hits mostly inhibitors; further: nearly all actives have a fitted effect of over 55% in size
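Heparin-induced (20 uM) aggregation of recombinant human K18 P301L tau, 15 uM unlabeled with 0.24 uM labeled, pH 7 acetate buffer, 6 hr at 37 C with compound. Fibrils quantified by 30 uM ThT fluorescence after 1 hr ambient incubation.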
Numbers stand for hits; i = inactive; ? = inconclusive; nt = no result shown; [ ] = dose if it differs, or a comment. The call rests on the fitted dose curve; in most records, active means well fitted curve in the direction sought with a large enough effect; inconclusive means small, poorly fitted or top-dose-only effect, or another doubt; inactive means no such curve, though single readings can be large; an effect the other way counts as inactive or inconclusive.

SMILES | Tau fluor cs | Tau FP inhib | Sfp PPTase inh | PLK1 PBD block | VDR inh | Tau ThT inhib
Cc1cc(N(C)C)ccc1N=Nc1ccc2ncccc2c1 | ? | i | 44.7µM | ? | i | 0.501µM
COc1cc(NC(=O)C2CCC(CNS(=O)(=O)c3csc(C(N)=O)c3)CC2)cc(OC)c1 (stereo not drawn) | nt | nt | i | i | i | nt
CCCCOC(=O)CNc1n[nH]c(=S)[nH]c1=O | i | i | 56µM | i | i | i
O=C(CSc1ccccc1C(=O)NCCCN1CCCC1=O)NCc1ccco1 | i | i | 45µM | i | ? | i
CCCN(CC(=O)Nc1ccccc1OC)Cc1c(O)ccc2ccccc12 | nt | nt | i | 9.5µM | ? | nt
COc1ccccc1NS(=O)(=O)c1cc(N2Cc3ccccc3C2=N)ccc1N1CCOCC1 | i | i | ? | 21µM | i | i
C=CCN1C=C(C(C)=O)C(=O)CC1 | nt | nt | nt | i | i | nt
O=C(O)c1cccc(N/N=C/C2=C(Cl)c3cc(Cl)ccc3SC2)c1 | ? | ? | i | 21µM | i | 6.3µM
Cc1cc(NC(=O)c2cc(-c3ccc(F)cc3)on2)nn1Cc1ccc(Cl)cc1 | i | i | nt | nt | i | i
O=C(CCSC1=NCCCN1)c1ccc(F)cc1 | nt | nt | nt | ? | 71µM | nt
C/C=C/C=C/C(=O)[C@@H]1[C@@H]([C@]2(C)OC(=O)C(C)=C2O)[C@H]2/C(=C(O)/C=C/C=C/C)C(=O)[C@]1(C)C(=O)C2(C)O (stereo partly drawn) | i | ? | 50µM | ? | ? | 14µM
CCCCOc1ccc(Cn2c(=O)sc3ccccc32)cc1 | i | i | nt | nt | i | i
COc1ccc(NC(=O)c2c(NCc3sccc3C)sc3c2CCCC3)c(OC)c1 | ? | i | nt | nt | i | ?
C[N+](C)(C)C[C@H](O)CC(=O)[O-] | nt | nt | nt | i | i | nt
NC(=O)c1cc(S(=O)(=O)NC2CCCCC2)co1 | i | i | i | i | i | i
COC(=O)Cc1n[nH]c(=S)[nH]c1=O | i | i | 18µM | i | i | ?
CCOC(=O)N1CCN(C(=O)c2ccc(CS(=O)(=O)c3ccc(OC)cc3)o2)CC1 | i | i | i | 27µM | ? | i
ClN=C1C=CC=CC1=NCl | nt | nt | nt | 10.6µM | nt | nt
c1ccc(-c2csc3nnc(SCc4ccc5c(c4)OCO5)n23)cc1 | i | i | i | 21µM | 79µM | i
Cc1ccc(C(C)(C)NC(=O)C2CCC(=O)N(CC3CCCCC3)C2)cc1 (stereo not drawn) | nt | nt | i | 27µM | i | nt
CC(=O)Nc1ccc(S(=O)(=O)CC(=O)CS(=O)(=O)c2ccc(NC(C)=O)cc2)cc1 | nt | nt | nt | i | nt | nt
Cc1cc(=O)n2[nH]c(C(F)(F)F)c(-c3ccccc3)c2n1 | nt | nt | i | i | i | nt
CC(C)=NNc1nc2c(c(=O)[nH]c(=O)n2C)n1CCCc1ccccc1 | nt | nt | i | i | i | nt
Cc1ccc(Cl)cc1NC(=O)CSc1sc2c(O)cc(=O)[nH]c2c1C#N | nt | nt | ? | ? | i | nt
O=C(Nc1cccnc1)c1ccccc1NS(=O)(=O)c1ccc(F)cc1 | i | i | i | i | i | i
SMILES | Tau fluor cs | Tau FP inhib | Sfp PPTase inh | PLK1 PBD block | VDR inh | Tau ThT inhib
CC(C)(CC(=O)OCC(=O)Nc1ccc(F)c(Cl)c1)CC1=NS(=O)(=O)c2ccccc2N1 | ? | ? | nt | nt | i | i
C/C(=N\NC(=O)c1ccc(O)cc1)c1ccc2c(c1)Nc1ccccc1S2 | 11µM[quencher] | i | i | i | i | 4.5µM
COc1cccc(NC(=O)CN(C)C(=O)c2cc(-c3ccc(C)o3)nc3ccccc23)c1 | nt | nt | nt | i | i | nt
COc1ccccc1C(=O)NCC(=O)N/N=C/c1ccc([N+](=O)[O-])cc1 | i | i | i | i | i | ?
O=C(NCc1ccccc1)NC1CCCCC1 | i | i | i | i | i | i
COc1ccc(NC(=O)COc2ccc(S(=O)(=O)NC3CCCCC3)cc2)c(OC)c1 | i | i | nt | nt | i | i
CCn1c(SCC(=O)NC(=O)NC(C)(C)C)nc2ccccc21 | i | i | i | 9.47µM | ? | i
Cc1cc(C)n(/N=C/c2c[nH]c3ccccc23)c(=O)c1 | i | i | i | i | i | i
O=C(Nc1ccc(Cl)cc1)/C(=C/c1cccc(O)c1)c1nc2ccccc2s1 | ? | ? | i | i | ? | 20µM
CC(C)(C)NC(=O)C(c1ccncc1)N(Cc1ccco1)C(=O)c1ccc(-c2ccccc2)[nH]1 (stereo not drawn) | i | i | i | i | 71µM | ?
O=S(=O)(c1ccccc1)C(/C=N\O)/C=C/c1ccccc1 (stereo not drawn) | i | i | 50.1µM | 2.99µM | i | ?
Cc1sc2ncnc(Nc3ccccc3)c2c1C | i | i | i | 27µM | i | ?
NC(=O)c1cc[n+](CC2=C(C(=O)[O-])N3C(=O)[C@@H](NC(=O)Cc4cccs4)[C@@H]3SC2)cc1 | nt | nt | i | nt | 16µM | nt
COc1ccc(C(=O)N/N=C/c2sc3ccccc3c2O)cc1 | ? | i | i | i | i | 1.78µM
CCCC[C@@H]1CCCO[C@@](C(=O)NCCN2CCOCC2)(C(F)(F)F)C1 | nt | nt | i | nt | i | nt
Cc1ccc(/C=C2/C(=O)ON=C2c2ccccc2)o1 | i | i | 14µM | 0.67µM | i | ?
Cc1ccc2c(c1)c1ccc3c(c1n2C)C(=O)C=CC3=O | 0.891µM[quencher] | ? | 2.51µM | 18.9µM | 50.1µM | nt
COc1ccc(C2=CC(=O)CC(c3ccc(OC)cc3)C2)cc1 (stereo not drawn) | i | i | i | i | i | i
COc1ccc(CN2C(=O)c3ccccc3C2c2nnnn2-c2c(C)cccc2C)cc1OC (stereo not drawn) | nt | nt | nt | i | nt | nt
O=C(CN1CCN(c2ccc(F)cc2)CC1)N1CCC(Cc2ccccc2)CC1 | i | i | i | i | i | ?
COc1ccc(C(=O)NC(=S)N2CCN(c3ccccc3O)CC2)cc1 | nt | nt | nt | i | i | nt
CCOCCCNC(=S)N(CCO)Cc1cc2cc3c(cc2[nH]c1=O)OCCO3 | nt | nt | 56.2µM | i | i | nt
Cc1ccc(OCC(=O)Nc2cc(C(C)(C)C)on2)cc1C | nt | nt | 45µM | i | i | nt
Cc1cccc(/C=N/NC(=O)Cn2nccc2C)n1 | i | i | 50µM | i | i | i
COc1ccccc1NC(=O)C(C)Sc1nnc2ccc3ccccc3n12 (stereo not drawn) | i | i | nt | nt | i | i
SMILES | Tau fluor cs | Tau FP inhib | Sfp PPTase inh | PLK1 PBD block | VDR inh | Tau ThT inhib
Cc1ccc(NC(=O)Nc2nnc(Cc3ccc([N+](=O)[O-])cc3)s2)cc1C | 5µM[quencher] | ? | i | i | i | ?
COc1ccc2c(c1)O[C@H](c1ccc3c(c1)OCO3)[C@@H](OC(=O)Nc1ccc(C)c(Br)c1)C2=O | i | i | i | nt | i | ?
O=C(NCCCn1ccnc1)C1CCN(S(=O)(=O)c2cc([N+](=O)[O-])ccc2Cl)CC1 | nt | nt | nt | i | i | nt
O=S(=O)(c1ccc2ncsc2c1)N1CCN(c2nc(-c3cccs3)nc3ccccc23)CC1 | nt | nt | nt | nt | i | nt
CCC(C)NCCOCCOc1ccc(Cl)c2ccccc12 (stereo not drawn) | i | i | 20µM | i | i | i
COc1cc(-c2cc(C(=O)Nc3cccc(S(=O)(=O)N(C)C)c3)c3ccccc3n2)cc(OC)c1OC | nt | nt | i | i | i | nt
Cc1ccc(C)c2[nH]c(=O)c(CN(CCN3CCCC3)C(=O)Nc3cccc(Cl)c3)cc12 | i | i | 14µM | i | i | i
